Test results as given in publication PMC5700166.
Numbering of substitutions follows the chain as printed.

Assays:
Experiment in all cases: protein-binding microarray (PBM); PBM: ~300 nM protein, 6 mM HEPES pH 7.8, 80 mM KCl, 0.5 mM EDTA, 0.5 mM EGTA, 6% glycerol, 35 ng/ul poly-dIdC, 1% milk, 1 h, room temperature; Ap Aiptasia and Nv Nematostella (sea anemones) / Co Capsaspora / Aq Amphimedon (sponge) / Dm Drosophila / Hu human; RHD is the Rel homology domain; high values mean tight binding
Conditions in all cases: dsDNA, one strand shown
GST-Ap-NF-kB RHD = biological target: T1, GST-Ap-NF-kB RHD (Exaiptasia pallida (Aiptasia), UniProt A0A913YAJ5 2-422)
T1 sequence: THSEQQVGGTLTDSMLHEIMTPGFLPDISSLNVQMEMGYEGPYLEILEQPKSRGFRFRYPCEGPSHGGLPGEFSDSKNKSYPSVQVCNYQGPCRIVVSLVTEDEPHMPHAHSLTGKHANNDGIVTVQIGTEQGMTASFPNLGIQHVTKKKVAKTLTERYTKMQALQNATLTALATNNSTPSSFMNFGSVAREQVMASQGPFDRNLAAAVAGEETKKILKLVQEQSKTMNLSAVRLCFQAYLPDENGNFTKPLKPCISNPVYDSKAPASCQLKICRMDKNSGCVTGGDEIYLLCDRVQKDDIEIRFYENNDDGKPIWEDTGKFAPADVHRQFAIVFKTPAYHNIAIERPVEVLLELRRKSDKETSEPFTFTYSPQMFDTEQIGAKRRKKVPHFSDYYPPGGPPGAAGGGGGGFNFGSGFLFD

[1] = biological target: T2, GST-Nv-NF-kB (Cys allele) (Nematostella vectensis, UniProt E5G601 2-411)
T2 sequence: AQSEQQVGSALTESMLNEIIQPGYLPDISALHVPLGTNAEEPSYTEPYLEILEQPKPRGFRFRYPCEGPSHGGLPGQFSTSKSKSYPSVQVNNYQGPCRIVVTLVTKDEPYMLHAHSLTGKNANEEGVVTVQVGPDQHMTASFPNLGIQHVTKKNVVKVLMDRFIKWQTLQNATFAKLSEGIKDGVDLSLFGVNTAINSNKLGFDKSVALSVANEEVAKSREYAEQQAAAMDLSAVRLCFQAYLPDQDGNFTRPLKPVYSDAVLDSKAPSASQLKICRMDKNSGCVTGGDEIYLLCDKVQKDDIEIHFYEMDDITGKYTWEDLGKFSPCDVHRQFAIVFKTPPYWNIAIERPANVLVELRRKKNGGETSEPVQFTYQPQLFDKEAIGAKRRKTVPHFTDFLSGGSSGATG

[2] = biological target: T3, GST-Nv-NF-kB (Ser allele) (Nematostella vectensis, UniProt A7UNT2 2-411)
T3 sequence: T2 sequence with Q21R, C66S, S207N, E215Q, V217A, E225K, A268E, D399E

GST-Co-NF-kB = biological target: T4, GST-Co-NF-kB (Capsaspora owczarzaki, UniProt F1ARL5 200-546)
T4 sequence: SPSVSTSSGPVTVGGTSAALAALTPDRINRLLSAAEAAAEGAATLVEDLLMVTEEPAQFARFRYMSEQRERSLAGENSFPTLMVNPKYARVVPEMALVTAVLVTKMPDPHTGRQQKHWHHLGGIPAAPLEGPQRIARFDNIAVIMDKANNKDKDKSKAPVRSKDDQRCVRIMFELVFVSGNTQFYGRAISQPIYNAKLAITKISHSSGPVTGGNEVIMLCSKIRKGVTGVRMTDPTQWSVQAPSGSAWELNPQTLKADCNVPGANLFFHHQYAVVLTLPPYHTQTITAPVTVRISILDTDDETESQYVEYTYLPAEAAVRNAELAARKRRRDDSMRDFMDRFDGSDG

GST-Dm-Relish = biological target: T5, GST-Dm-Relish (Drosophila melanogaster, UniProt Q94527 99-473)
T5 sequence: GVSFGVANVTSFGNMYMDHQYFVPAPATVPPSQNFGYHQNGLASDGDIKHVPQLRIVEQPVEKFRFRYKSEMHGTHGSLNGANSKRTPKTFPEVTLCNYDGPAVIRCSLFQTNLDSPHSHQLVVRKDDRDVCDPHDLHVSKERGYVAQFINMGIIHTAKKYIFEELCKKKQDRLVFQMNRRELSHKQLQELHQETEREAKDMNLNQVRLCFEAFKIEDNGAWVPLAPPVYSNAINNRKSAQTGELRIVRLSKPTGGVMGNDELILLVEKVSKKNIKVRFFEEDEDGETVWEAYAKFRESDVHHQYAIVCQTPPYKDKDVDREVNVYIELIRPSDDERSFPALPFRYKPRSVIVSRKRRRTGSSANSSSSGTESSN

GST-Aq-NF-kB = biological target: T6, GST-Aq-NF-kB (Amphimedon queenslandica, UniProt A9Y5G7 2-389)
T6 sequence: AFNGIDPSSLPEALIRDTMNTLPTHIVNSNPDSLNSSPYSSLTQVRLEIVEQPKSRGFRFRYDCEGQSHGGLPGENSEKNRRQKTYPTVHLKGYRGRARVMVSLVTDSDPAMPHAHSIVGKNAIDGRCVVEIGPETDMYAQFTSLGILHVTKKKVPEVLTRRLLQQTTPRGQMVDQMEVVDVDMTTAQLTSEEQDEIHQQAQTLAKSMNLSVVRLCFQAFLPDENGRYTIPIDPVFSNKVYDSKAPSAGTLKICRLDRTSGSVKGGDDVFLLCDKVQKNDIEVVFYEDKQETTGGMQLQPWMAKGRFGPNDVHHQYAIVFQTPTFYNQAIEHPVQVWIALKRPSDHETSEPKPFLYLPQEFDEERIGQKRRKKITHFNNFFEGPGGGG

GST-Hu-p50 = GST-Hu-p50 (Homo sapiens, UniProt P19838 7-356)
Chain of GST-Hu-p50 (P19838 7-356): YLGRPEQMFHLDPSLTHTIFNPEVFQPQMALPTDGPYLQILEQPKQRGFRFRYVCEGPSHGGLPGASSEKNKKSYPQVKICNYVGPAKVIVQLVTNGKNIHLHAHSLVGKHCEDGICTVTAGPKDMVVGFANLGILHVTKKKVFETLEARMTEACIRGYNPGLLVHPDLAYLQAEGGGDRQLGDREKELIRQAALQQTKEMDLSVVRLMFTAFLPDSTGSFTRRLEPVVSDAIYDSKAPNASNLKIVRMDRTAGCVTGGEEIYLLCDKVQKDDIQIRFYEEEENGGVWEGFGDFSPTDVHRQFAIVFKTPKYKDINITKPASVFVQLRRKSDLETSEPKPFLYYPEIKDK

Sequence | binding signal (GST-Ap-NF-kB RHD) [z-score] | binding signal [1] [z-score] | binding signal [2] [z-score] | binding signal (GST-Co-NF-kB) [z-score] | binding signal (GST-Dm-Relish) [z-score] | binding signal (GST-Aq-NF-kB) [z-score] | binding signal (GST-Hu-p50) [z-score]
CCGATTAACATCAAAAACTTCCCTGATGTTAATCGGGTCTTGATTCGCTTGACGCTGCTG | 5.3 | 5.84 | 6.81 | 3.89 | 5.16 | 6.27 | 4.68
CCGATTAACATCAGGGAAATACCTGATGTTAATCGGGTCTTGATTCGCTTGACGCTGCTG | 6 | 8.81 | 6.78 | 3.06 | 8.42 | 9.82 | 5.57
CCGATTAACATCAATATTCCCCCTGATGTTAATCGGGTCTTGATTCGCTTGACGCTGCTG | 8.39 | 9.05 | 10 | 10.4 | 6.05 | 7.05 | 7.24
CCGATTAACATCACGTACTTCCCTGATGTTAATCGGGTCTTGATTCGCTTGACGCTGCTG | 1.66 | 1.92 | 1.78 | 1.1 | 7.92 | 3.04 | 1.38
CCGATTAACATCAAAAATTCCCTTGATGTTAATCGGGTCTTGATTCGCTTGACGCTGCTG | 6.05 | 9.28 | 8.71 | 4.19 | 7.19 | 7.62 | 6.22
CCGATTAACATCAGCATCCCCCCTGATGTTAATCGGGTCTTGATTCGCTTGACGCTGCTG | 5.21 | 4.99 | 4.67 | 4.85 | 4.52 | 4.67 | 5.05
CCGATTAACATCAGATATTCCCCTGATGTTAATCGGGTCTTGATTCGCTTGACGCTGCTG | 7.71 | 9.63 | 8.71 | 8.17 | 5.36 | 7.31 | 5.94
CCGATTAACATCAGGGGAAACCATGATGTTAATCGGGTCTTGATTCGCTTGACGCTGCTG | 6.6 | 7.42 | 10.1 | 8.24 | 6.18 | 5.84 | 5.64
CCGATTAACATCAGGGAGTCCCCTGATGTTAATCGGGTCTTGATTCGCTTGACGCTGCTG | 10.9 | 8.88 | 7.04 | 4.05 | 10.7 | 9.35 | 6.52
CCGATTAACATCAGGGGGAGAAATGATGTTAATCGGGTCTTGATTCGCTTGACGCTGCTG | 7.1 | 6.13 | 7.48 | 10.7 | 3.41 | 4.8 | 6.45
CCGATTAACATCACAAAAGCCCCTGATGTTAATCGGGTCTTGATTCGCTTGACGCTGCTG | 6.25 | 8.09 | 7.4 | 1.08 | 6.85 | 7.27 | 6.34
CCGATTAACATCAAGTAACCCCCTGATGTTAATCGGGTCTTGATTCGCTTGACGCTGCTG | 6.04 | 4.44 | 4.98 | 3.76 | 6.97 | 5.32 | 5.24
